Where “and” joins values, the source holds several entries; their conditions need not be identical. Identical values can stand only once. About 2,000 (36%) of roughly 5,500 compounds were called active. Inconclusive results (about 18%) are left out. Rule as the data show it: active = normalized growth mostly below about 0.91 (no sharp cut-off); inconclusive = no clear call, values can overlap the other calls; inactive = mostly above about 0.92. The list shows a part of the results.
Assay: chemical genetic growth profiling, strain panel (AID 1159580);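 also: tested at 20 µM; growth read once vehicle control cultures reached saturation at 30 °C; 1 = growth at the plate median or of vehicle wells; lower values mean less growth of the strain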
Conditions: S. cerevisiae deletion strains, growth OD

Measured: normalized growth

NC12CC3CC(CC(C3)C1)C2
inactive: locus YAL021C, strain ccr4, hits give low values 0.977 | locus YAL026C, strain drs2, hits give low values 0.996 | locus YAL030W, strain snc1, hits give low values 1.01 | locus YAL040C, strain CLN3, hits give low values 0.968 | locus YBL061C, strain skt5, hits give low values 1.01 | locus YBR009C, strain hhf1, hits give low values 0.99 | locus YBR021W, strain FUR4, hits give low values 0.992 | locus YBR023C, strain chs3, hits give low values 1.01 | locus YBR171W, strain sec66, hits give low values 1.01 | locus YBR229C, strain ROT2, hits give low values 1 | locus YBR231C, strain swc5, hits give low values 1.03 | locus YBR279W, strain paf1, hits give low values 0.994 | locus YCL011C, strain gbp2, hits give low values 0.985 | locus YCL016C, strain dcc1, hits give low values 0.977 | locus YCL029C, strain bik1, hits give low values 1.02 | locus YCL061C, strain MRC1 (second series), hits give low values 0.991 | locus YCL061C, strain MRC1, hits give low values 1.04 | locus YCL069W, strain vba3, hits give low values 1.01 | locus YCR088W, strain abp1, hits give low values 1.01 | locus YDL005C, strain med2, hits give low values 0.987 | locus YDL035C, strain GPR1, hits give low values 1.01 | locus YDL040C, strain nat1, hits give low values 1 | locus YDL074C, strain BRE1, hits give low values 1.02 | locus YDL101C, strain DUN1, hits give low values 1.02 | locus YDL134C, strain PPH21, hits give low values 1 | locus YDL185W, strain tfp1, hits give low values 1.02 | locus YDL192W, strain arf1, hits give low values 1.03 | locus YDR001C, strain nth1, hits give low values 0.995 | locus YDR069C, strain doa4, hits give low values 1.01 | locus YDR101C, strain arx1, hits give low values 1.03 | locus YDR137W, strain rgp1, hits give low values 1.03 | locus YDR150W, strain NUM1, hits give low values 0.992 | locus YDR159W, strain sac3, hits give low values 0.989 | locus YDR162C, strain NBP2, hits give low values 1.02 | locus YDR195W, strain ref2 1 | locus YDR297W, strain sur2, hits give low values 1.01 | locus YDR318W, strain mcm21, hits give low values 1.02 | locus YDR334W, strain swr1, hits give low values 0.994 | locus YDR335W, strain msn5, hits give low values 1.01 | locus YDR363W, strain ESC2, hits give low values 1.04 | locus YDR388W, hits give low values 1.02 | locus YDR392W, strain spt3, hits give low values 0.96 | locus YDR502C, strain sam2, hits give low values 1.01 | locus YEL003W, strain gim4, hits give low values 1.03 | locus YEL037C, strain rad23, hits give low values 0.995 | locus YEL061C, strain CIN8 (second series), hits give low values 0.998 | locus YEL061C, strain CIN8, hits give low values 1.01 | locus YER002W, strain NOP16, hits give low values 0.993 | locus YER015W, strain faa2, hits give low values 1.01 | locus YER016W, strain bim1, hits give low values 0.996 | locus YER110C, hits give low values 1.03 | locus YER111C, strain swi4, hits give low values 0.998 | locus YER155C, strain BEM2 (second series), hits give low values 1.05 | locus YER155C, strain BEM2, hits give low values 0.998 | locus YER167W, strain BCK2, hits give low values 1 | locus YFR010W, strain ubp6, hits give low values 1.01 | locus YGL078C, strain dbp3, hits give low values 1.02 | locus YGL086W, strain mad1, hits give low values 1.01 | locus YGL167C, strain pmr1, hits give low values 1 | locus YGL173C, strain kem1, hits give low values 1.03 | locus YGL227W, strain vid30, hits give low values 1 | locus YGL240W, strain doc1, hits give low values 1.04 | locus YGL248W, strain PDE1, hits give low values 1.03 | locus YGL253W, strain hxk2, hits give low values 0.98 | locus YGR078C, strain PAC10, hits give low values 0.999 | locus YGR135W, strain pre9, hits give low values 1.01 | locus YGR229C, strain SMI1, hits give low values 1.01 | locus YGR252W, strain gcn5, hits give low values 1.03 | locus YHR013C, strain ard1, hits give low values 1 | locus YHR027C, strain rpn1, hits give low values 0.996 | locus YHR030C, strain SLT2, hits give low values 1 | locus YHR079C, strain IRE1 (second series), hits give low values 1.03 | locus YHR079C, strain IRE1, hits give low values 1.02 | locus YHR094C, strain hxt1, hits give low values 1.01 | locus YHR129C, strain ARP1, hits give low values 1.01 | locus YHR142W, strain chs7, hits give low values 0.995 | locus YHR200W, strain rpn10, hits give low values 1.02 | locus YIL066C, strain RNR3, hits give low values 1.02 | locus YIL073C, strain SPO22, hits give low values 1.11 | locus YIL125W, strain kgd1, hits give low values 1.02 | locus YIR030C, strain dcg1, hits give low values 1.02 | locus YJL092W, strain hpr5, hits give low values 1.01 | locus YJL095W, strain BCK1 (second series), hits give low values 1.01 | locus YJL095W, strain BCK1, hits give low values 1.02 and 1.03 | locus YJL115W, strain asf1, hits give low values 0.999 | locus YJL129C, strain trk1, hits give low values 1.01 | locus YJL134W, strain LCB3, hits give low values 1.01 | locus YJL154C, strain vps35, hits give low values 0.998 | locus YJL164C, strain tpk1, hits give low values 0.98 | locus YJL166W, strain qcr8, hits give low values 1.04 | locus YJL168C, strain set2, hits give low values 1.02 | locus YJL187C, strain SWE1 (second series), hits give low values 1.03 | locus YJL187C, strain SWE1, hits give low values 1.01 | locus YJR043C, strain POL32, hits give low values 0.986 | locus YJR066W, strain TOR1, hits give low values 0.988 | locus YJR075W, strain HOC1, hits give low values 1.02 | locus YKL009W, strain mrt4, hits give low values 1.02 | locus YKL068W, hits give low values 1.01 | locus YKL085W, strain MDH1 (second series), hits give low values 1.01 | locus YKL085W, strain MDH1, hits give low values 1.01 | locus YKL160W, strain elf1, hits give low values 1.02 | locus YKR001C, strain vps1, hits give low values 1.01 | locus YKR026C, strain gcn3, hits give low values 1 | locus YKR091W, strain srl3, hits give low values 1 | locus YLL001W, strain dnm1, hits give low values 1.02 | locus YLL026W, hits give low values 1.01 | locus YLL041C, strain sdh2, hits give low values 0.993 | locus YLR027C, strain aat2, hits give low values 1.01 | locus YLR039C, strain RIC1, hits give low values 1.04 | locus YLR058C, strain SHM2, hits give low values 1.02 | locus YLR102C, strain apc9, hits give low values 1.02 | locus YLR113W, strain HOG1, hits give low values 1.04 | locus YLR221C, strain rsa3, hits give low values 0.986 | locus YLR258W, strain gsy2, hits give low values 0.993 | locus YLR262C, strain YPT6 (second series), hits give low values 1.03 | locus YLR262C, strain YPT6, hits give low values 1.07 | locus YLR268W, strain sec22, hits give low values 1.02 | locus YLR320W, strain mms22, hits give low values 0.977 | locus YLR330W, strain CHS5, hits give low values 1.01 | locus YLR342W, strain FKS1 (second series), hits give low values 0.997 | locus YLR342W, strain FKS1, hits give low values 1.03 | locus YLR357W, strain rsc2, hits give low values 0.993 | locus YLR370C, strain arc18, hits give low values 1 | locus YLR371W, strain rom2, hits give low values 1.02 | locus YLR384C, strain iki3, hits give low values 0.998 | locus YLR418C, strain cdc73, hits give low values 1.04 | locus YML016C, strain PPZ1, hits give low values 1.01 | locus YML032C, strain rad52, hits give low values 1.01 | locus YML120C, strain ndi1, hits give low values 1.03 | locus YML124C, strain tub3, hits give low values 1.02 | locus YMR058W, strain fet3, hits give low values 1.01 | locus YMR078C, strain ctf18, hits give low values 1.04 | locus YMR125W, strain sto1, hits give low values 0.999 | locus YMR129W, hits give low values 1 | locus YMR205C, strain PFK2, hits give low values 1.01 | locus YMR223W, strain ubp8, hits give low values 1.02 | locus YMR231W, strain pep5, hits give low values 0.999 | locus YMR307W, strain GAS1, hits give low values 0.933 | locus YNL067W, strain RPL9B, hits give low values 1.03 | locus YNL071W, strain lat1, hits give low values 0.989 | locus YNL128W, strain TEP1, hits give low values 0.983 | locus YNL153C, strain GIM3, hits give low values 1 | locus YNL175C, strain NOP13, hits give low values 0.996 | locus YNL183C, strain NPR1, hits give low values 0.972 | locus YNL197C, strain WHI3, hits give low values 0.978 | locus YNL209W, strain ssb2, hits give low values 0.989 | locus YNL224C, strain SQS1, hits give low values 1.01 | locus YNL233W, strain BNI4, hits give low values 1.02 | locus YNL248C, strain rpa49, hits give low values 0.994 | locus YNL250W, strain rad50, hits give low values 1.04 | locus YNL271C, strain bni1, hits give low values 1.03 | locus YNL298W, strain CLA4, hits give low values 1.02 | locus YNL307C, strain MCK1, hits give low values 1.03 | locus YNL322C, strain KRE1 (second series), hits give low values 0.999 | locus YNL322C, strain KRE1, hits give low values 1 | locus YNR049C, strain mso1, hits give low values 1 | locus YNR052C, strain pop2, hits give low values 1.02 | locus YOL006C, strain TOP1, hits give low values 1.1 | locus YOL012C, strain htz1 1.89 | locus YOL147C, strain pex11, hits give low values 1.03 | locus YOR001W, strain rrp6, hits give low values 1.05 | locus YOR061W, strain CKA2, hits give low values 1.02 | locus YOR069W, strain VPS5, hits give low values 1.01 | locus YOR070C, strain gyp1, hits give low values 0.99 | locus YOR080W, strain dia2, hits give low values 1.01 | locus YOR083W, strain WHI5 (second series), hits give low values 1 | locus YOR083W, strain WHI5, hits give low values 0.994 | locus YOR106W, strain vam3, hits give low values 1.04 | locus YOR136W, strain idh2, hits give low values 1.03 | locus YOR144C, strain elg1, hits give low values 1.02 | locus YOR184W, strain ser1, hits give low values 1.02 | locus YOR231W, strain MKK1, hits give low values 1.02 | locus YOR265W, strain rbl2, hits give low values 1.01 | locus YOR270C, strain vph1, hits give low values 1.03 | locus YOR290C, strain snf2, hits give low values 0.97 | locus YOR316C, strain cot1, hits give low values 1.02 | locus YPL051W, strain arl3, hits give low values 1.02 | locus YPL055C, strain LGE1, hits give low values 1.01 | locus YPL078C, strain atp4, hits give low values 1.05 | locus YPL106C, strain sse1, hits give low values 0.986 | locus YPL240C, strain hsp82, hits give low values 1.01 | locus YPL241C, strain CIN2, hits give low values 1 | locus YPL256C, strain CLN2, hits give low values 1.02 | locus YPR119W, strain clb2, hits give low values 1.02 | locus YPR141C, strain kar3, hits give low values 1.03 | locus YPR163C, strain tif3, hits give low values 1.02 | locus YPR167C, strain met16, hits give low values 1.03 | strain wtn01, hits give low values 1.01
